# Source: ChEMBL document CHEMBL3988442, “University of Dundee, Small-Polar-MMV Screening Library” (2021)
# About 13,000 (27%) of roughly 48,000 compounds showed an effect of 50% or more. Some of the results follow.
# System: Wolbachia pipientis
# Experiment: Anti-Wolbachia Cell-Based Screen
# Type: functional
# Set-up: scale not given: in the data most compounds retested in dose-response had high values
# Conditions: 5 µM
row,SMILES,Percent Effect [%]
1,COc1ncnc2c1CCN(Cc1cccs1)CC2.O=C(O)C(F)(F)F,-7.322
2,Cc1ccc2nc(C(=O)N3CCNC(=O)C3c3cccc(F)c3)cn2c1 (stereo not given),-1.772
3,COc1ccc(C(C)Nc2ncc(C(N)=O)cc2Cl)c(OC)c1 (stereo not given),7.521
4,O=C(c1ncn2c1CNS(=O)(=O)c1ccccc1-2)N1CCCCCC1,-12.52
5,COCc1noc(CNc2nc(C3CCCC3)nc3c2CCNCC3)n1,-2.329
6,Cc1cc(C)c(C#N)c(N2CCC3(CCCN(CCO)C3=O)C2)n1 (stereo not given),111.5
7,COc1cc(N2CCC3(CCCN(Cc4ccccn4)C3)C2)ncn1.O=C(O)C(F)(F)F (stereo not given),109.9
8,NC(=O)C1CCN(CC(=O)N(Cc2ccccc2)Cc2nccs2)CC1,113.3
9,Cc1ncoc1C(=O)N1CCn2c(COCC3CC3)cnc2C1C (stereo not given),-11.18
10,N#Cc1cccc(OCC(=O)N(Cc2ccncc2)C2CC2)c1,-1.497
11,Cc1noc(C)c1CN1CCC2(COCc3cnc(N(C)C)nc32)C1.O=C(O)C(F)(F)F (stereo not given),-6.223
12,Cc1nccn1-c1cccc(C2CCCN2S(=O)(=O)N(C)C)n1 (stereo not given),5.145
13,Cc1ccc(NCc2cn3c(n2)CN(Cc2ccoc2)CC3)nn1.O=C(O)C(F)(F)F.O=C(O)C(F)(F)F,8.385
14,CCn1cnnc1CNC(=O)N1CCN(c2ccccc2OC)CC1,95.25
15,COCCN(Cc1ccco1)Cc1nc(-c2ccc(C)c(F)c2)no1,-0.2442
16,CCc1nc(CN(C)C(=O)CSC)no1,99.89
17,COc1ccc2c(c1)C(NCCc1ncc(C)s1)CCCO2 (stereo not given),17.43
18,CC(C(=O)N1CCOCC1)S(=O)(=O)Cc1nc(C(C)(C)C)no1 (stereo not given),-2.634
19,CNCc1n[nH]c(=O)n1-c1ccccc1Oc1ccccc1,-7.871
20,Cc1nn(C)cc1-c1cc(C(F)(F)F)n(CCCN)n1,117.1
21,N#Cc1ccc(C(=O)N(C2CC2)C2CC(=O)NC2=O)cc1 (stereo not given),-1.854
22,CNC(=O)c1n[nH]c2c1C(c1cccc3[nH]ccc13)CC(=O)N2 (stereo not given),8.838
23,Cn1c(C(F)(F)F)nn(CCNC(=O)c2cnc3ccccc3n2)c1=O,1.982
24,CCC(Nc1nc(C(C)C)nc2c1cnn2C)c1ccc(O)cc1 (stereo not given),-13.26
25,Cc1nc(CN2CCCC(CCc3ccccc3C)C2)c[nH]1 (stereo not given),4.75
26,CN(C)S(=O)(=O)N1CCCC(CCC(=O)Nc2ccc(Cl)cc2)C1 (stereo not given),1.788
27,O=C(NCc1ccoc1)NC1CCN(c2ncccn2)CC1,15.54
28,CN(CCCc1nccn1C)c1nccc(-c2cc(C(=O)O)ccn2)n1,93.19
29,CCc1nc(C2CCCN2C(=O)CCc2nc(C3CC3)no2)no1 (stereo not given),115.8
30,CO[C@H]1CN(Cc2nc3ccccc3n2C)CC[C@@]12CCCO2,137.2
